# Experimental data from PubChem BioAssay.
# Calls of active or inactive are those of the source. Unless noted, no stated cut-off is given here; in the data, active means inhibition above about 80%; inactive means the rest.
# Tests used:
# [1] = LFS_MB_P medulloblastoma growth inhibition, cell-based, chromothripsis tumors, cisplatin or BGB combos (AID 1671449); conditions: LFS_MB_P medulloblastoma cells;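 further: cells exposed for 96 hours; 0% = vehicle DMSO and 100% = killing by high DMSO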
# [2] = HDN33 neuroblastoma growth inhibition, cell-based, chromothripsis tumors, cisplatin or BGB combos (AID 1671450); conditions: HDN33 neuroblastoma cells, stronger effect = higher value;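 further: cells exposed to compound for four days; 0% = vehicle DMSO and 100% = cell killing by high DMSO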
# [3] = ICB984 medulloblastoma cell growth inhibition, synergistic combos for chromothripsis tumors, cisplatin or BGB combos (AID 1671451; call rule not given here;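 further: cells exposed for 96 hours before readout; 0% = vehicle DMSO and 100% = killing by high DMSO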); conditions: ICB984 medulloblastoma cells, drug combinations, stronger effect = higher value
# [4] = LFS_MB_1R medulloblastoma cell growth inhibition, synergistic combos for chromothripsis tumors, cisplatin or BGB combos (AID 1671452); conditions: LFS_MB_1R medulloblastoma cells, stronger effect = higher value;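 further: cells exposed for 96 hours before readout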
# [5] = HTB85 osteosarcoma cell growth inhibition, synergistic combos for chromothripsis tumors, BGB or cisplatin IC20 combos (AID 1671453); conditions: HTB85 osteosarcoma cells, drug combinations, stronger effect = higher value;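 further: cells exposed for 96 hours before readout; 0% = vehicle DMSO and 100% = high DMSO killing control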
# [6] = CRL2098 osteosarcoma cell growth inhibition, synergistic combos for chromothripsis tumors, BGB or cisplatin IC20 combos (AID 1671454); conditions: CRL2098 osteosarcoma cells, drug combinations, stronger effect = higher value;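 further: cells exposed for 96 h before readout; 0% = vehicle DMSO and 100% = killing by high DMSO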
# [7] = HD-MB03 medulloblastoma cell growth inhibition, synergistic combos for chromothripsis tumors, BGB or cisplatin IC20 combos (AID 1671455; in the data active means inhibition above about 83%;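 further: 0% = vehicle DMSO and 100% = high DMSO as cytotoxic control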); conditions: HD-MB03 medulloblastoma cells, stronger effect = higher value
# [8] = UWB1.289 ovarian carcinoma cell growth inhibition, synergistic combos for chromothripsis tumors, BGB or cisplatin combos (AID 1671456); conditions: UWB1.289 ovarian carcinoma cells, stronger effect = higher value;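 further: cells exposed to compound for four days; 0% = vehicle DMSO and 100% = killing by high DMSO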
# [9] = LFS_MB_2R medulloblastoma cell growth inhibition, synergistic combos for chromothripsis tumors, cisplatin combos (AID 1671457); conditions: LFS_MB_2R medulloblastoma cells, stronger effect = higher value;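 further: cells exposed to compound for four days before readout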
# [10] = MDA-MB-436 breast carcinoma cell growth inhibition, synergistic combos for chromothripsis tumors, BGB or cisplatin combos (AID 1671458; call rule not given here;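 further: cells exposed for 96 hours; 0% = vehicle DMSO and 100% = killing by high DMSO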); conditions: MDA-MB-436 breast carcinoma growth inhibition, drug combinations, stronger effect = higher value
# [11] = UWB1.289_BRCA1 ovarian cancer growth, cell-based, BGB or cisplatin combinations (AID 1671459); conditions: UWB1.289 BRCA1 ovarian carcinoma, drug combinations, stronger effect = higher value
# [12] = human astrocyte viability loss, single and combined drugs, cytotoxicity control for chromothriptic childhood tumor combination screen, cell-based, BGB or cisplatin IC20 combos (AID 1671460); conditions: Human astrocytes, drug combinations, stronger effect = higher value;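 further: cells exposed to compounds for 96 hours before viability readout; 0% = vehicle and 100% = killing control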
# [13] = growth inhibition of BT084 medulloblastoma cells, cell-based, ICGC_MB145, cisplatin and BGB IC40 combos (AID 1671461); conditions: drug combinations, stronger effect = higher value;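 further: cells exposed to drugs for 96 hours; 0% = vehicle DMSO and 100% = high DMSO full killing control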
# [14] = growth inhibition of RCMB18 medulloblastoma cells, cell-based, cisplatin and BGB IC40 combos (AID 1671462); conditions: stronger effect = higher value;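 further: cells exposed to compound for four days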
# [15] = growth inhibition of CRL1545 osteosarcoma cells, cell-based, cisplatin and BGB IC20 combos (AID 1671464); conditions: stronger effect = higher value;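 further: cells exposed to compound for 96 hours before readout; 0% = vehicle DMSO and 100% = high DMSO killing control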
# [16] = measured here: combination with BGB IC40, at 0.05 µM
# [17] = measured here: with BGB IC20 combination, at 0.5 µM
# [18] = measured here: with cisplatin IC20 combination, at 0.5 µM
# [19] = measured here: combination with cisplatin, at 0.5 µM
# [20] = measured here: combination with cisplatin, at 5 µM
smiles,measurement,setting,value
NC(=O)c1ncn(C2OC(CO)C(O)C2O)c1O (stereo not drawn),inhibition,"[1]; at 0.5 µM, stronger effect = higher value",-12.6% (inactive)
same,inhibition,"[1]; measured here: combination with BGB IC20, at 0.005 µM",-7.32%
same,inhibition,"[1]; measured here: combination with BGB IC40, at 0.005 µM",-2.51%
same,inhibition,[1]; [16],-10.8%
same,inhibition,"[1]; measured here: combination with cisplatin, at 0.5 µM, stronger effect = higher value",-6.4%
same,inhibition,"[1]; measured here: combination with cisplatin, at 5 µM, stronger effect = higher value",-30%
same,inhibition,"[2]; BGB combo, at 5 µM",5.04%
same,inhibition,[2]; at 0.5 µM,6.65% (inactive)
same,inhibition,"[2]; cisplatin combo, at 5 µM",-12.8%
same,inhibition,[2]; [17],16.7%
same,inhibition,[2]; [18],12.5%
same,inhibition,"[2]; single agent, at 5 µM",-11%
same,inhibition,"[3]; BGB IC20 combo, at 0.005 µM",6.56%
same,inhibition,"[3]; BGB IC40 combo, at 0.005 µM",-22.2%
same,inhibition,"[3]; BGB IC40 combo, at 0.05 µM",-25%
same,inhibition,[3]; at 0.5 µM,-19.3% (inactive)
same,inhibition,"[3]; cisplatin combo, at 0.05 µM",-25%
same,inhibition,"[3]; cisplatin combo, at 0.5 µM",-21.3%
same,inhibition,"[3]; cisplatin combo, at 5 µM",9.18%
same,inhibition,"[3]; measured here: 5 uM single agent, at 5 µM",-10.8%
same,inhibition,[4]; at 0.5 µM,-1.69% (inactive)
same,inhibition,[4]; [16],11.9%
same,inhibition,[4]; [19],14.5%
same,inhibition,[4]; [20],1.36%
same,inhibition,[5]; at 0.5 µM,-21.2% (inactive)
same,inhibition,"[5]; measured here: with BGB IC20, at 0.5 µM",-45.8%
same,inhibition,"[5]; measured here: with BGB IC20, at 5 µM",-14%
same,inhibition,"[5]; measured here: with cisplatin IC20, at 0.5 µM",-13.3%
same,inhibition,"[5]; measured here: with cisplatin IC20, at 5 µM",26.5%
same,inhibition,"[5]; single agent, at 5 µM",4.97%
same,inhibition,[6]; at 0.5 µM,-22.6% (inactive)
same,inhibition,"[6]; measured here: combination with BGB at IC20, at 0.5 µM",-31.9%
same,inhibition,"[6]; measured here: combination with cisplatin at IC20, at 0.5 µM",-21.8%
same,inhibition,[7]; at 0.5 µM,-5.96% (inactive)
same,inhibition,"[7]; measured here: combo with BGB at IC20, at 0.5 µM",-11.6%
same,inhibition,"[7]; measured here: combo with cisplatin at IC20, at 0.5 µM",0.212%
same,inhibition,[8]; at 0.5 µM,2.16% (inactive)
same,inhibition,"[8]; measured here: inhibition with BGB combination, at 0.05 µM",-15.4%
same,inhibition,"[8]; measured here: inhibition with cisplatin combination, at 0.05 µM",-3.17%
same,inhibition,[9]; at 0.5 µM,-17.9% (inactive)
same,inhibition,[9]; [19],-10.4%
same,inhibition,[9]; [20],-9.64%
same,inhibition,[10]; at 0.5 µM,-15.6% (inactive)
same,inhibition,"[10]; measured here: BGB combination, at 0.5 µM",-16%
same,inhibition,"[10]; measured here: BGB combination, at 5 µM",-1.99%
same,inhibition,"[10]; measured here: cisplatin combination, at 0.5 µM",-28.5%
same,inhibition,"[10]; measured here: cisplatin combination, at 5 µM",-10.8%
same,inhibition,"[11]; BGB combination, concentration series, at 5 µM",5.96%
same,inhibition,[11]; at 0.5 µM,2.34% (inactive)
same,inhibition,"[11]; cisplatin combination, concentration series, at 5 µM",12.4%
same,inhibition,[12]; at 0.5 µM,-5.39% (inactive)
same,inhibition,"[12]; measured here: combo with BGB IC20, at 0.5 µM",-5.58%
same,inhibition,"[12]; measured here: combo with cisplatin IC20, at 0.5 µM",-13.5%
same,inhibition,[13]; at 0.5 µM,-0.897% (inactive)
same,inhibition,"[13]; cisplatin combination, at 0.5 µM",6.23%
same,inhibition,"[13]; cisplatin combination, at 5 µM",-20.7%
same,inhibition,"[13]; measured here: BGB IC40 combination 0.05 uM, at 0.05 µM",5.17%
same,inhibition,"[13]; single agent, at 5 µM",-12.6%
same,inhibition,[14]; at 0.5 µM,-9.69% (inactive)
same,inhibition,"[14]; cisplatin combo, at 5 µM",0.143%
same,inhibition,"[14]; measured here: BGB IC40 combination, at 0.05 µM",-17.2%
same,inhibition,[14]; [19],9.55%
same,inhibition,"[14]; single agent, at 5 µM",-31.2%
same,inhibition,[15]; at 0.5 µM,-13.2% (inactive)
same,inhibition,[15]; [17],2.45%
same,inhibition,[15]; [18],-21%
same,inhibition,"[15]; single agent, at 0.05 µM",13%
same,inhibition,"[15]; single agent, at 5 µM",22.2%
